Each structure is given as a SMILES string. Records with an inconclusive call do not appear. A call without a number means that no potency is given here. Activity calls are given as the source filed them. Calls follow the shape of the dose curve; as a rule, active = well fitted curve in the direction sought with a large enough effect; inconclusive = small, poorly fitted or top-dose-only effect, or another doubt; inactive = no such curve, though single readings can be large; an effect the other way counts as inactive or inconclusive.
Potency is read from the fitted curve at half-maximal effect.

Test system in the first assay: not listed separately
Put plainly: Primary fluorescence-based thiol-reactive (MSTI) qHTS assay for identification of artifact compounds. (AID 1845221). Also: nearly all actives have a fitted effect of over 65% in size. The note with it: MSTI thiol-reactivity probe, 1 h; series mostly up to 53.8 µM. Put shortly:
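Reactivity toward the thiol probe MSTI (4 uM) is scored by fluorescence at Ex/Em 525/598 nm after 1 h at room temperature. Acetyl-MSTI and MSTI define the activity scale.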
(In general: qHTS replaces the single test concentration by a dilution series.)
As for `C=CC(=O)Nc1cccc(Sc2nc(Nc3ccc(N4CCN(C)CC4)cc3)ncc2Cl)c1`, the Potency was 3.36 µM (active).
The same measure, in the same setting: the result for `Cc1cccc2c1CC[C@H](CN1CCC(c3c(Cl)cccc3Cl)CC1)C[C@@H]2O` reads “inactive”.
Still for that read-out and setting: the entry for `N#Cc1ccc(Oc2ccc3c(c2)COB3O)cc1` is “inactive”; for `Cc1ccc2c(c1)c1c(n2CCc2ccc(C)nc2)CCN(C)C1` it is “inactive”; for `CCCCn1c(=O)n(Cc2ccccc2F)c(=O)c2[nH]c(Cc3ccc(NC(C)=O)cc3)nc21` it is “inactive”.
On the same count and under the same terms, the entry for `CC(=O)Nc1cccc(-n2c(=O)n(C3CC3)c(=O)c3c(Nc4ccc(I)cc4F)n(C)c(=O)c(C)c32)c1` is “inactive”; for `C[C@@H](NC(=O)c1ncnc(N)c1Cl)c1ncc(C(=O)Nc2cc(C(F)(F)F)c(Cl)cn2)s1` it is “inactive”; for `CN(C)CCOc1cc(-c2cn[nH]c2)ccc1NC(=O)C1COc2ccccc2O1` (configuration not stated) it is “inactive”.
Consider `Cn1c(=O)c(-c2c(Cl)cccc2Cl)cc2cnc(Nc3cccc(C(=O)O)c3)nc21`, for which the Potency result is “inactive”.
Same read-out and setting: the entry for `Cc1nc2c([nH]1)CCN(C(=O)c1ccc(NC(=O)c3ccccc3-c3ccccc3)cc1)c1ccccc1-2` is “inactive”.
On the same count and under the same terms, the result for `Cc1c(C(=O)Nc2ccc(N3C[C@@H](C)O[C@@H](C)C3)nc2)cccc1-c1ccc(OC(F)(F)F)cc1` reads “inactive”.
The same measure, in the same setting: the result for `O=C(Nc1cccc(C(F)(F)F)c1)Nc1cc(S(=O)(=O)NC2CC2)ccc1-c1ccsc1` reads “inactive”; that for `O=C(CC12CC3CC(CC(C3)C1)C2)Nc1cccc2nc(NCCNCCO)ccc12`, “inactive”.
As for `COC(=O)N1CCN(Cc2cccc(NC(=O)Nc3ccc(C)nc3)c2F)CC1`, the Potency entry is “inactive”.
On the same count and under the same terms, the entry for `CS(=O)(=O)c1ccc(C2=C(c3ccccc3)C(=O)OC2)cc1` is “inactive”; for `CCN1CCC(n2cc(CNc3cc(Cl)c4ncc(C#N)c(Nc5ccc(F)c(Cl)c5)c4c3)nn2)CC1` it is “inactive”.
Still for that read-out and setting: the result for `Cc1cnc(-c2cc(N3CCN(C(=O)CCS(C)(=O)=O)CC3)ncc2Cl)c(C)c1` reads “inactive”; that for `CN(C)c1nc(Cc2ccc(NC(=O)c3ccc(C(F)(F)F)cc3)cc2)nc(N(C)C)c1CC(=O)O`, “inactive”.
The same measure, in the same setting: the entry for `COc1nccc(-c2c(-c3ccc(F)cc3)ncn2C2CCC(O)CC2)n1` (configuration not stated) is “inactive”.
Take `Nc1ccc(-c2ccc3ncc4ccc(=O)n(-c5cccc(C(F)(F)F)c5)c4c3c2)cn1`: the Potency entry was “inactive”.
The same measure, in the same setting: the result for `Cc1ccccc1C(C(=O)NC1CCCCC1)N(C(=O)CNc1ccc(C#N)cc1)c1cccc(F)c1` (configuration not stated) reads “inactive”; that for `C[C@H](c1ccc(F)cc1CCCC(=O)O)N(c1cc(F)ccc1F)S(=O)(=O)c1ccc(Cl)cc1`, “inactive”.
On the same count and under the same terms, the entry for `c1ccc(-c2oc3ncnc(NC[C@@H]4CCCO4)c3c2-c2ccccc2)cc1` is “inactive”; for `CC(C)CNc1ccnc(NCc2csc(-c3ccccc3)n2)n1` it is “inactive”.
`CNC1CCC(N(Cc2cccc(-c3ccncc3)c2)C(=O)c2sc3ccccc3c2Cl)CC1` (configuration not stated): the Potency result was “inactive”.
As for `CCN1C[C@H](C)n2c(c(O)c3c(=O)n(Cc4ccc(F)c(Cl)c4)nc(C(=O)NC)c32)C1=O`, the Potency is 29.9 µM (active).
On the same count and under the same terms, the entry for `CCc1cccc(CC)c1NC(=O)N1Cc2[nH]nc(NC(=O)c3ccc(N4CCN(C)CC4)cc3)c2C1` is “inactive”.
Same read-out and setting: the result for `Cn1cnc(-c2cc3nccc(Oc4ccc(NC(=S)NC(=O)Cc5ccccc5)cc4F)c3s2)c1` reads “inactive”; that for `CCCCC(F)(F)[C@@]1(O)CC[C@H]2[C@H](CC(=O)[C@@H]2CCCCCCC(=O)O)O1`, “inactive”.
Still for that read-out and setting: the entry for `c1cc(OCCN2CCCCC2)cc(-c2n[nH]c3ccc(-c4ncn[nH]4)cc23)c1` is “inactive”.
Turning to `CC1(COc2ccc3c(c2)ncn3-c2ccc3cccc(N4CCC(N)CC4)c3n2)COC1`, the Potency result is “inactive”.
Take `CCNC(=O)c1noc(-c2cc(C(C)C)c(O)cc2O)c1-c1ccc(CN2CCOCC2)cc1`: the Potency result was “inactive”.
Still for that read-out and setting: the result for `CC(C)(C)c1nc(-c2cccc(NS(=O)(=O)c3c(F)cccc3F)c2F)c(-c2ccnc(N)n2)s1` reads “inactive”; that for `COc1cc2ncnc(Nc3cc(Br)c(O)c(Br)c3)c2cc1OC`, 6.7 µM (active); that for `COc1ccc(-c2ccc3ncc4c(c3c2)n(-c2ccc(N3CCNCC3)c(C(F)(F)F)c2)c(=O)n4C)cn1`, “inactive”.
As for `Nc1ncnc2c1c(-c1cccc(OCc3ccccc3)c1)cn2C1CC(CN2CCC2)C1` (configuration not stated), the Potency result is “inactive”.
Still for that read-out and setting: the entry for `COc1ccc(CCC(=O)Nc2nc3ccc(Cl)cc3s2)cc1OC` is “inactive”.

Another assay relates to Nanoluciferase (engineered Oplophorus gracilirostris luciferase). Put plainly: Primary Nanoluciferase (NLuc) qHTS assay for identification of artifact compounds. (AID 1845222). The note with it: NLuc-conditioned medium, Nano-Glo luminescence, 5 min; series mostly up to 54.1 µM. A digest of the protocol: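 NLuc from S16 cell medium (1:55) plus test compounds, 15 min, room temperature. Luminescence after Nano-Glo (1:100) addition, 5 min.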
On to `C=CC(=O)Nc1cccc(Sc2nc(Nc3ccc(N4CCN(C)CC4)cc3)ncc2Cl)c1`, for which the Potency result was “inactive”.
Consider `Cc1cccc2c1CC[C@H](CN1CCC(c3c(Cl)cccc3Cl)CC1)C[C@@H]2O`, for which the Potency result is “inactive”.
Same read-out and setting: the entry for `Cc1ccc2c(c1)c1c(n2CCc2ccc(C)nc2)CCN(C)C1` is “inactive”.
On the same count and under the same terms, the figure for `CCCCn1c(=O)n(Cc2ccccc2F)c(=O)c2[nH]c(Cc3ccc(NC(C)=O)cc3)nc21` is 13.5 µM (active).
The same measure, in the same setting: the result for `CC(=O)Nc1cccc(-n2c(=O)n(C3CC3)c(=O)c3c(Nc4ccc(I)cc4F)n(C)c(=O)c(C)c32)c1` reads “inactive”; that for `C[C@@H](NC(=O)c1ncnc(N)c1Cl)c1ncc(C(=O)Nc2cc(C(F)(F)F)c(Cl)cn2)s1`, “inactive”; that for `CN(C)CCOc1cc(-c2cn[nH]c2)ccc1NC(=O)C1COc2ccccc2O1` (configuration not stated), “inactive”.
In the case of `Cn1c(=O)c(-c2c(Cl)cccc2Cl)cc2cnc(Nc3cccc(C(=O)O)c3)nc21`, the Potency result was “inactive”.
Same read-out and setting: the result for `Cc1nc2c([nH]1)CCN(C(=O)c1ccc(NC(=O)c3ccccc3-c3ccccc3)cc1)c1ccccc1-2` reads “inactive”; that for `Cc1c(C(=O)Nc2ccc(N3C[C@@H](C)O[C@@H](C)C3)nc2)cccc1-c1ccc(OC(F)(F)F)cc1`, “inactive”.
Still for that read-out and setting: the result for `O=C(Nc1cccc(C(F)(F)F)c1)Nc1cc(S(=O)(=O)NC2CC2)ccc1-c1ccsc1` reads “inactive”; that for `O=C(CC12CC3CC(CC(C3)C1)C2)Nc1cccc2nc(NCCNCCO)ccc12`, “inactive”; that for `COC(=O)N1CCN(Cc2cccc(NC(=O)Nc3ccc(C)nc3)c2F)CC1`, “inactive”.
On the same count and under the same terms, the entry for `CCN1CCC(n2cc(CNc3cc(Cl)c4ncc(C#N)c(Nc5ccc(F)c(Cl)c5)c4c3)nn2)CC1` is “inactive”; for `Cc1cnc(-c2cc(N3CCN(C(=O)CCS(C)(=O)=O)CC3)ncc2Cl)c(C)c1` it is “inactive”; for `CN(C)c1nc(Cc2ccc(NC(=O)c3ccc(C(F)(F)F)cc3)cc2)nc(N(C)C)c1CC(=O)O` it is “inactive”.
As for `COc1nccc(-c2c(-c3ccc(F)cc3)ncn2C2CCC(O)CC2)n1` (configuration not stated), the Potency entry is “inactive”.
Still for that read-out and setting: the result for `Nc1ccc(-c2ccc3ncc4ccc(=O)n(-c5cccc(C(F)(F)F)c5)c4c3c2)cn1` reads “inactive”; that for `Cc1ccccc1C(C(=O)NC1CCCCC1)N(C(=O)CNc1ccc(C#N)cc1)c1cccc(F)c1` (configuration not stated), “inactive”; that for `C[C@H](c1ccc(F)cc1CCCC(=O)O)N(c1cc(F)ccc1F)S(=O)(=O)c1ccc(Cl)cc1`, “inactive”.
On the same count and under the same terms, the entry for `c1ccc(-c2oc3ncnc(NC[C@@H]4CCCO4)c3c2-c2ccccc2)cc1` is “inactive”.
Still for that read-out and setting: the entry for `CC(C)CNc1ccnc(NCc2csc(-c3ccccc3)n2)n1` is “inactive”.
With `CNC1CCC(N(Cc2cccc(-c3ccncc3)c2)C(=O)c2sc3ccccc3c2Cl)CC1` (configuration not stated), the Potency result is “inactive”.
Same read-out and setting: the result for `CCN1C[C@H](C)n2c(c(O)c3c(=O)n(Cc4ccc(F)c(Cl)c4)nc(C(=O)NC)c32)C1=O` reads “inactive”; that for `CCc1cccc(CC)c1NC(=O)N1Cc2[nH]nc(NC(=O)c3ccc(N4CCN(C)CC4)cc3)c2C1`, “inactive”.
Regarding `Cn1cnc(-c2cc3nccc(Oc4ccc(NC(=S)NC(=O)Cc5ccccc5)cc4F)c3s2)c1`, the Potency entry is “inactive”.
Still for that read-out and setting: the result for `CCCCC(F)(F)[C@@]1(O)CC[C@H]2[C@H](CC(=O)[C@@H]2CCCCCCC(=O)O)O1` reads “inactive”; that for `c1cc(OCCN2CCCCC2)cc(-c2n[nH]c3ccc(-c4ncn[nH]4)cc23)c1`, “inactive”; that for `CC1(COc2ccc3c(c2)ncn3-c2ccc3cccc(N4CCC(N)CC4)c3n2)COC1`, “inactive”.
Still for that read-out and setting: the entry for `CCNC(=O)c1noc(-c2cc(C(C)C)c(O)cc2O)c1-c1ccc(CN2CCOCC2)cc1` is “inactive”; for `CC(C)(C)c1nc(-c2cccc(NS(=O)(=O)c3c(F)cccc3F)c2F)c(-c2ccnc(N)n2)s1` it is “inactive”; for `COc1cc2ncnc(Nc3cc(Br)c(O)c(Br)c3)c2cc1OC` it is “inactive”.
Still for that read-out and setting: the result for `COc1ccc(-c2ccc3ncc4c(c3c2)n(-c2ccc(N3CCNCC3)c(C(F)(F)F)c2)c(=O)n4C)cn1` reads “inactive”; that for `Nc1ncnc2c1c(-c1cccc(OCc3ccccc3)c1)cn2C1CC(CN2CCC2)C1` (configuration not stated), “inactive”.
Regarding `COc1ccc(CCC(=O)Nc2nc3ccc(Cl)cc3s2)cc1OC`, the Potency result is “inactive”.

(Values after PubChem BioAssay (NCATS).)
